In all, about 53,000 sequences went through this assay and about 3,700 (7%) were called active. Shown is part of a subset that was picked to be rich in actives. Values without a mark were called inactive.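 Rule for the calls: active = gene knockdowns whose robust z-score for IL-1 alpha signal is at least 2 or at most -2, so actives lie on both sides; inactive = the rest.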

The assay in a line: Components of the Cytosolic LPS Sensing Pathway: Gene Identification via Genome-wide siRNA Screen.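 Note: robust z of the log signal after scaling to non-targeting control siRNA wells of the plate.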 The settings on record: RAW264.7 macrophages, IL-1a HTRF, actives lie on both sides, screened at 100 nM (by protocol), cells primed 5 h with Pam3CSK4 first. The method, boiled down:
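Knockdown: 100 nM siRNA, 48h, RAW264.7. Stimulation: Pam3CSK4 5 h, then LipidA via TransIT-TKO 24 h. Output: supernatant IL-1a HTRF, negative-control-normalized, log robust z-score; viability by CellTiter-Glo.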
For orientation: Time-resolved FRET reads energy transfer from a long-lived donor to a nearby acceptor.
Turning to GCCUCAAUUGUUUACUUAUTT against Edn2, the z-score is 0.404. For the sequence GGAGCAUCACUCUUAACAUTT against Krt71, the z-score was 1.58. For the sequence GGCAGUAAGGCUCCAAUCUTT against Tcp10a, the z-score is -2.1 (active). Next, GGAAAGAAAAAUCAGAGAATT against Adprhl1: -0.866. Take GAACGACAACCCGAUAAUGTT against Ttc9c: the z-score was -0.141. Next, CGGCUCCAGGCAAAUAUGGTT against Ezh1: -1.64. As for CCUGACAGCACUUUGUGGATT against Arhgef4, the z-score is 0.481.

Take GGAGGGAAGCGAGAGUUUUTT against Emilin2: the z-score is 2.25 (active). Next, GGACAUGACAUCCAAAGACTT against Prmt1: -0.649; CCAAAUUCCUAUCAAGUUUTT against Ints2: 1.98; GGACCAUGCUGGAUACUAUTT against Yrdc: 1.74. As to CCAGAUGGGAUACCUCUACTT against Tmed6, the z-score was 0.303. Next, GCCAUGAUACCUUGUUAUUTT against Plppr5: 1.08; GGGUACAAAGCAACAUUGGTT against Disp1: 4.2 (active). GCACAAGCGAUGGGUUAACTT against Fkbp1a: the z-score was -0.708. Next, GGGAAUCAAAGGCUUUGGGTT against Ms4a1: -1.15; GGAGUAUGAAUUUGUGACUTT against Arhgdig: -0.526; GCCUUUUAUACAUGUUUGATT against B130024G19Rik: -1.55. Next, GGUGGAACACAUAUUUUAATT against Tbc1d13: 0.837; CCCAAGCAACCCUUAUCAATT against Mcee: -0.315. Turning to GCCUGUUCUAUGUUACUGGTT against Olfr320, the z-score was -1.99. Next, GGAGUUAAUCAGUCAAAUGTT against Dclk2: 0.754; GCCUCUUCAAUCACAUUUATT against Atp6v0a4: 3.27 (active); GGCCAACUCUAUUUUGAAGTT against Lrp2bp: 0.362. Consider GGGUAAUCAGAUUGAAAGATT against Dnah5, for which the z-score is 0.0753. Consider GGACCUAUCAACUGAGUUUTT against Hrc, for which the z-score is 1.06.

Turning to GAUUCUCCAUUGCCCAAUGTT against Lce1i, the z-score is 0.0132.

Take GGAAAUAGUACAGAAACCATT against Mcph1: the z-score is -2.44 (active). For the sequence CGUUAGUCUGUGAAUGCACTT against Emc10, the z-score was -0.442. Next, GCACUUUGUAUAUCUUUCCTT against Btd: 1.51; GGAAACUGGUGCUACAUUATT against Usp10: 0.747. Next, CCUGUAGGUGGAAUAAACATT against Awat2: -2.28 (active); GGACAAGAAGAAAGAAAAGTT against Tmbim6: -1.07; CCAGCUUUUGUUUGUUAGATT against Trappc11: 0.56. Next, GGAAAACUGCUUUGAGCUGTT against Thap7: 2.72 (active); CGGGCUAUCUGGAACUAUATT against Sesn1: -0.466; GGCCCAUCCUGAAACCAAATT against Wfdc15b: -2.04 (active). Turning to GGACAUCCAGACAAUGAGGTT against Fam13b, the z-score was -1.62. In the case of GCUCAAAUCGUACAAGUGUTT against Panx1, the z-score was 0.214. In the case of CCUCCCUAAUGGUCCAUUATT against Cyp2j13, the z-score was -0.517. Regarding GCCCUUUGGAAGAAUACUCTT against Golt1b, the z-score is -1.12. Next, GGACCUGUCUUCAUUGGAGTT against Ngb: 0.981. Turning to CGUGGAGAGAUCAAUCCCGTT against Adad1, the z-score was -2.01 (active). Next, GGGUAAACACCCAUUUAGCTT against Lbx2: -0.156; GCUACUCCAUUUACAUCUATT against H2bc1: -0.122; GCACCCUAGAGGUAAAAGATT against Taf12: -2.95 (active). Turning to CCAUUUAUGGAAUACACCUTT against Tmem150b, the z-score is 0.0118. Next, GGAAUGGAACACAAAUAGCTT against Kdelr2: 0.191; GGAGAUGAUACAUAAUCUATT against Psmd12: -0.0292. In the case of CGACGAAGUGGUCGGAAUUTT against Cryzl1, the z-score is 2.1 (active). Turning to GGGUGCCUACUUGAUCCUUTT against Hgh1, the z-score was 1.63. For GGAUGUUGUGGGAAAUGACTT against Plaat1, the z-score is -0.27. Next, GGCCGUACUAGAUUUUCUUTT against Olfr695: 1.35; CCUGGUACAAGGAACCAGUTT against Zim1: 0.285. Consider GGAUCCUGCUCAAAAAAGUTT against Arxes1, for which the z-score was -0.431. CGCAGGUAUACAGGACUGCTT against Rhox8: the z-score is 2.33 (active). Turning to GGACCAAGCUGUUAUUAACTT against Dhodh, the z-score is 0.46.

As for GGUUAUCCUCAUUGAUCCGTT against Rpl15, the z-score is 0.0822. Next, GGAGAUGGAUAAUUACGAGTT against Ift27: 0.344; GGUCAUGCACACUCGAAAUTT against Mrpl54: 0.831; GGAAGAGGACAACCAGCUCTT against Cd82: 0.59. On to GCAGCAUCGCUAUGUCCUGTT against Ccl26, for which the z-score is 0.182. For the sequence GGCAUUAGCUACCUGGACATT against 1700013G24Rik, the z-score is 3.44 (active).

In the case of GGGCAUUCAGCAGUUACAGTT against Lrriq4, the z-score was 0.521. Regarding ACUAUGGUUGGUUCAAACGTT against Acat2, the z-score is -1.23. Next, CCUUGCCUUUACUACCAGUTT against Olfr15: -0.187; GGCUUAUGUUUGCUUUGUUTT against Piwil1: 0.0916; CCGAAAAAUAUGUUUUCCGTT against Mettl4: 2.87 (active).

CGGAGUUCAGCAUUUACCCTT against Shld2: the z-score was 0.428.

Source of the values: PubChem BioAssay AID1508600 (Functional Genomics Laboratory (NCATS/FGL), 2020).
